SRC1 TRFRET art: counter-screen for PPARgamma SRC-1 recruitment agonists: TR-FRET artefact. TR-FRET ratio at 8 µM. TR-FRET detection artefact counter-screen, emission ratio; hits give high values. 99,000 compounds, 0.34% hits; in the data active = TR-FRET ratio above about 2300
PPARg SRC3 recr: promotes SRC-3 coactivator recruitment by human PPARgamma. P37231. biochemical PPARgamma/SRC-3 coactivator recruitment assay. activation, % at 8 µM. 200,000 compounds, 0.26% hits. AID 731; in the data active = activation above about 23%;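 note: 0% = DMSO and 100% = reference agonist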
TR-FRET SRC-2 ct: counter-screen for PPARgamma SRC-2 recruitment agonists: TR-FRET artefact | hits give high values | 200,000 compounds, 0.4% hits | TR-FRET ratio at 8 µM | AID 1049
PPARg SRC2 recr: PPARgamma-driven SRC-2 recruitment agonism; 200,000 compounds, 0.34% hits; P37231; activation, % at 8 µM; PPARgamma LBD-SRC-2 recruitment, biochemical; in the data active = activation above about 22%;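 note: 0% = vehicle and 100% = reference agonist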
SRC3 TRFRET art: counter-screen for PPARgamma SRC-3 recruitment agonists: TR-FRET artefact; PPARgamma/SRC-3 format; hits give high values; TR-FRET ratio at 8 µM; 99,000 compounds, 0.39% hits; AID 1048
PPARg SRC-1 ag: PPARgamma-driven SRC-1 recruitment agonism. activation, % at 8 µM. PPARgamma-SRC-1 coactivator recruitment biochemical assay. P37231. 200,000 compounds, 0.41% hits. AID 631; in the data active = activation above about 19%;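 note: 0% = DMSO and 100% = reference agonist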
PPARg SRC2 ag: confirmation of agonists of SRC-2 recruitment by human PPARgamma | shares compounds with PPARg SRC3 recr | biochemical SRC-2 recruitment by PPARgamma | activation, % at 8 µM | 790 compounds, 52% hits | AID 1297; in the data active = activation above about 22%;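 note: 0% = vehicle alone and 100% = reference agonist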
PPARg SRC1 ag: human PPARgamma SRC-1 recruitment agonism, confirmation. shares compounds with PPARg SRC3 recr. PPARgamma–SRC-1 coactivator recruitment biochemical assay. activation, % at 8 µM. 790 compounds, 43% hits. AID 1300; in the data active = activation above about 20%;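 note: 0% = vehicle wells and 100% = reference agonist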
PPARg SRC3 conf: confirmation of agonists of SRC-3 recruitment by human PPARgamma; shares compounds with PPARg SRC3 recr; biochemical PPARgamma-SRC-3 coactivator recruitment, agonist mode; activation, % at 8 µM; 790 compounds, 29% hits; AID 1301; in the data active = activation above about 24%;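 note: 0% = vehicle wells and 100% = reference agonist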
* marks the source's active call; other numbers are inactive results; / = no result given. Compounds with a hit are over-represented: about 0.9% of the library has one in this group of screens. Cut-off read from the data, not from the text of the source, unless noted: active = TR-FRET ratio above about 2000; inactive = the rest.

SMILES	SRC1 TRFRET art	PPARg SRC3 recr	TR-FRET SRC-2 ct	PPARg SRC2 recr	SRC3 TRFRET art	PPARg SRC-1 ag	PPARg SRC2 ag	PPARg SRC1 ag	PPARg SRC3 conf
COc1ccc(OC)c(NC(=O)CSc2nnc(C3CCCCC3)n2-c2ccccc2)c1	/	12.1	1574	15.1	/	2.7	/	/	/
CCOC(=O)c1c(OCC)[nH]c2c1cc(O)c1ccccc12	/	19.5	1702	5.5	/	18.9*	8.1	7.6	5.2
C=CCNC(=S)NNC(=O)c1ccc(=O)n(Cc2ccc(Cl)cc2Cl)c1	1846	30.6*	1605	1.1	1621	13.8	7.9	10.4	18.8
Cc1nnc(SC(C)C(=O)Nc2ccc(Cl)cn2)n1Cc1ccccc1 (configuration not stated)	1869	-0.1	1728	1.5	1631	4.3	/	/	/
CCOC(=O)c1sc(-c2ccc(OC)cc2)cc1NC(C)=O	2390*	14.1	1849	22.5*	2089*	17.9	43.0*	29.7*	31.5*
COc1ccc2cc(C#N)c(SCC(=O)NNC(=O)Cc3ccccc3)nc2c1	/	8.4	2781*	48.6*	/	31.8*	54.3*	41.9*	37.3*
CC1(C)CC(=O)c2cc3c(N)c(C(=O)NCc4ccccc4)sc3nc2C1	/	-8.2	1548	-4.0	/	0.4	/	/	/
COc1ccccc1C(=O)Nc1cccnc1	1929	3.5	1551	9.7	1667	5.7	/	/	/
O=C(NC(=S)Nc1ccc(S(=O)(=O)NC2CCCCC2)cc1)c1cccs1	1771	-4.3	1626	-5.5	1357	2.0	/	/	/
CCOc1ccc(S(=O)(=O)NCc2ccc(F)cc2)c2cccnc12	/	1.8	1457	-0.9	/	11.6	/	/	/
CCn1c(=O)cc(SCC(=O)N2CCN(Cc3ccc4c(c3)OCO4)CC2)c2ccccc21	/	41.5*	2608*	55.4*	/	45.0*	26.6*	17.0	18.1
CC(C)c1nc2sc3c(=O)[nH]c(=S)[nH]c3c2c2c1CCC2	2489*	18.0	2507*	32.9*	2640*	23.9*	23.3*	15.2	13.9
O=[N+]([O-])c1ccc2c(c1)C(N1CCOCC1)/C(=C/COc1ccc(Cl)cc1Cl)O2 (configuration not stated)	/	8.3	1519	3.5	/	10.9	/	/	/
Cc1ccc2nc(-c3cccnc3)cc(C(=O)Nc3ccc(F)cc3C)c2c1	1611	-2.9	1500	-3.3	1399	4.2	/	/	/
CCOC(=O)c1sc2nc(C)n(N)c(=O)c2c1C	1913	6.1	1780	5.8	1653	8.7	/	/	/
COc1ccc(C(=O)Nc2cccc3c2C(=O)NC3=O)cc1S(=O)(=O)N1CCOCC1	/	13.8	1625	-2.8	/	20.9*	-3.4	-4.2	-2.1
CCN1CCN(c2ccc(NC(=O)c3ccc4c(c3)[nH]c(=O)n4Cc3ccc(OC)cc3)cc2)CC1	1653	-0.1	1605	8.5	1401	3.1	/	/	/
O=C1NC(=S)S/C1=C\c1ccc(SCc2ccco2)o1	1829	14.4	1647	33.0*	1738	21.2*	2.5	6.0	2.3
Cc1cc(-c2nn(-c3ccccc3F)cc2CNCCc2cnc[nH]2)c(C)s1	1779	0.9	1516	7.2	1294	10.3	/	/	/
COc1ccc(CC(=O)Nc2ccc(-c3nc4cc(C)ccc4o3)c(O)c2)cc1OC	/	23.9	1476	2.0	/	43.2*	40.9*	28.1*	24.7*
COc1ccc2c(Cl)c(C(N)=O)sc2c1	2690*	19.4	2210*	36.6*	2550*	32.6*	36.0*	25.4*	24.6*
CCCC(=O)N1N=C(c2ccccc2)CC1c1cn(C)c2ccccc12 (configuration not stated)	1917	5.0	1652	3.3	1691	0.5	/	/	/
COc1ccc(-c2[nH]n(-c3ccc([N+](=O)[O-])cc3)c(=O)c2C=NCc2ccccc2)cc1	1871	-3.4	1545	18.5	1455	-3.1	/	/	/
[O-][n+]1cccc2ncc3cscc3c21	1803	4.6	1674	1.2	1613	8.7	/	/	/
Cn1c(=O)cc(SCC(=O)N2CCOCC2)c2ccc(Cl)cc21	/	82.6*	2895*	62.1*	/	61.1*	28.6*	17.8	19.8
SMILES	SRC1 TRFRET art	PPARg SRC3 recr	TR-FRET SRC-2 ct	PPARg SRC2 recr	SRC3 TRFRET art	PPARg SRC-1 ag	PPARg SRC2 ag	PPARg SRC1 ag	PPARg SRC3 conf
CCC(=Nc1ccc(N)cc1)C1=C(O)C(C(=O)OC)C(C)(C)CC1=O (configuration not stated)	/	38.2*	1785	23.0*	/	22.9*	1.5	4.4	6.3
CN(C)c1ccc(CN(C(=O)COc2ccc(Br)cc2)C2CCS(=O)(=O)C2)cc1 (configuration not stated)	/	-7.7	1438	1.4	/	13.3	/	/	/
OCCSc1ncnc2c1oc1ccccc12	/	6.5	1920	23.4*	/	12.5	27.7*	21.8*	18.3
CS(=O)(=O)N(CC(=O)Nc1ccc(S(=O)(=O)N2CCCC2)cc1)c1ccccc1	1629	-2.8	1446	4.0	1527	-13.3	/	/	/
COc1cc(C2C(C(C)=O)=C(O)C(=O)N2CCN(C)C)ccc1O (configuration not stated)	/	-1.4	1429	1.9	/	6.3	/	/	/
CCN(CC)c1ccc(NC(=O)/C=C/c2cc(Br)ccc2OC)cc1	/	12.8	1525	17.3	/	23.8*	1.3	4.0	3.1
CC(C)=CCC(C)(C)C1OCCN1C(=O)Nc1ccccc1 (configuration not stated)	/	-6.4	1486	2.2	/	-2.6	/	/	/
O=C(Nc1cccnc1)c1sc(Nc2ccccc2F)nc1-c1ccccc1	3447*	30.5*	3029*	48.1*	3407*	50.1*	68.3*	50.3*	45.5*
CCOc1cc(C2C(C#N)=C(N)SC(N)=C2C#N)ccc1OCCN1CCOCC1	/	46.3*	2438*	36.5*	/	30.3*	-2.0	-0.4	1.2
N/C(=N\OC(=O)COc1ccc2ccccc2c1)c1cccnc1	1725	4.5	1598	6.1	1744	2.6	/	/	/
O=c1oc2cc(O)ccc2c2ccccc12	/	59.8*	2392*	47.1*	/	27.6*	29.6*	17.1	22.4
O=C(CSc1ncnc2c1oc1ccccc12)Nc1cccc(Cl)c1	/	33.1*	1548	25.2*	/	11.1	27.3*	21.9*	18.5

Compound activity (PubChem BioAssay)
